Inconclusive results are not listed. The source made the active and inactive calls. Unless noted, calls follow the shape of the dose curve; as a rule, active = well fitted curve in the direction sought with a large enough effect; inconclusive = small, poorly fitted or top-dose-only effect, or another doubt; inactive = no such curve, though single readings can be large; an effect the other way counts as inactive or inconclusive.
Experiments:
[1] = qHTS assay for small molecule disruptors of the mitochondrial membrane potential - 1 hr assay (AID 651754; calls by dose curve; also: % is scaled to controls: 0 for no effect and ±100 for the full control effect; nearly all actives have a fitted effect of over 35% in size)
Summary of the method: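 HepG2 cells, attached overnight at 37C, were exposed to compound or DMSO vehicle for 1 hr at 37C, 5% CO2, then stained with Mito-MPS dye for 30 min. Red aggregate versus green monomer fluorescence reports membrane potential.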

[2] = qHTS assay for small molecule disruptors of the mitochondrial membrane potential - 5 hr assay (AID 651755; calls by dose curve; also: % is scaled to controls: 0 for no effect and ±100 for the full control effect; nearly all actives have a fitted effect of over 40% in size)
Summary of the method: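 HepG2 cells, attached overnight at 37C, were exposed to compound or DMSO for 5 hr at 37C, 5% CO2. Mito-MPS dye was then added for 30 min, and fluorescence read at 490/535 nm (monomers) and 540/590 nm (aggregates).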

[3] = target: Tumor necrosis factor (Homo sapiens) (UniProt P01375); assay: qHTS assay to identify small molecules that stimulate Tumor Necrosis Factor-alpha (TNF-alpha) secretion (AID 651757; active = well fitted curve in the direction sought with a large enough effect in the signal ratio; the % refers to the signal ratio; also: 0% is about no effect)
Summary of the method: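 THP-1 cells were exposed to compounds for 17 hrs at 37 C, after which secreted TNF-alpha was measured by homogeneous HTRF (TR-FRET) using cryptate- and XL665-labeled anti-TNF-alpha antibodies, read after 3 hr at room temperature.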

[4] = qHTS assay for environmental chemicals that activate the Aryl hydrocarbon Receptor (AhR) signaling pathway (AID 651777); conditions: 1A2-DRE human hepatoma cells, luciferase, 24 h; activation: active compounds read high; also: % of control where 0% means no effect; nearly all actives have a fitted effect of over 15% in size
Summary of the method: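 1A2-DRE human hepatoma reporter line; 1,200 cells/well; cmpd or DMSO 24 h, 37 C/5% CO2; One-Glo 30 min RT; luciferase lum.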

[5] = target: Peroxisome proliferator-activated receptor alpha (Homo sapiens) (UniProt Q07869); assay: qHTS assay for small molecule agonists of the peroxisome proliferator-activated receptor alpha (PPARalpha) signaling pathway (AID 651778); conditions: PathHunter PPARalpha complementation, chemiluminescence, 6 h; active compounds read high; also: % of control where 0% means no effect
Summary of the method: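 Cells plated at 2,000/well and held overnight at 37 C, 5% CO2, then compound added by pin tool for 6 hr; after PathHunter detection reagent and 60 min at room temperature, chemiluminescence from enzyme complementation was read.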

[6] = target: Nuclear receptor ROR-gamma (Homo sapiens) (UniProt P51449); assay: qHTS assay for small molecule antagonists of the retinoid-related orphan receptor gamma (ROR-gamma) signaling pathway (AID 651802); also: series mostly up to about 92 µM; % is scaled to controls: 0 for no effect and ±100 for the full control effect; nearly all actives have a fitted effect of over 60% in size
Summary of the method: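 CHO cells carrying TET-inducible ROR-gamma and an ROR response element–luciferase reporter were exposed to compound, then induced with doxycycline. After 16hr at 37C, luminescence was read; lower signal indicates antagonism.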

[7] = qHTS assay for small molecule agonists of the antioxidant response element (ARE) signaling pathway measured by Nrf2-dependant transcriptional activity (AID 720636; active = well fitted curve in the direction sought with a large enough effect in the repeat runs; an effect the other way counts as inactive or inconclusive;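 also: HepG2 cells with an ARE-driven luciferase reporter; % of control where 0% means no effect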)
Summary of the method: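 Cells: ARE-luc HepG2 with Nrf2-responsive luciferase. Medium contained 1% dialyzed FBS. Compound exposure lasted 16 hr at 37 C and 5% CO2, followed by ONE-Glo luciferase detection.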

[8] = qHTS assay for small molecule antagonists of the retinoid-related orphan receptor gamma (ROR-gamma) signaling pathway - cell viability counter screen (AID 720652; active = well fitted curve in the direction sought with a large enough effect in the repeat runs; an effect the other way counts as inactive or inconclusive;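 also: series mostly up to about 92 µM; compound exposure lasted 16 hr before ATP read; % is scaled to controls: 0 for no effect and ±100 for the full control effect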)
Summary of the method: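 Counter screen in CHO cells carrying TET-inducible ROR-gamma and an ROR response element-luciferase reporter; cells plated 5 hr, compound pinned, doxycycline added, then 16 hr at 37 C. Viability read as intracellular ATP by CellTiter-Glo luminescence.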

[9] = qHTS assay for small molecule agonists of the antioxidant response element (ARE) signaling pathway measured by Nrf2-dependant transcriptional activity - cell viability counter screen (AID 720653; active = well fitted curve in the direction sought with a large enough effect in the repeat runs; an effect the other way counts as inactive or inconclusive; also: % is scaled to controls: 0 for no effect and ±100 for the full control effect); conditions: ARE-bla HepG2 viability, CellTiter-Glo ATP luminescence, 16 h; active compounds read low
Summary of the method: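 ARE-bla HepG2 cells (2,000/well) rested 5 hrs at 37C/5% CO2, then exposed to compounds in DMSO for 16 hrs. Viability was read in the same wells as intracellular ATP by luminescence, 30 min at room temperature after reagent addition.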

[10] = qHTS assay for cell viability of HEK293 cells (AID 743288); conditions: ATP luminescence (CellTiter-Glo), 18 h, active compounds read low; also: % is scaled to controls: 0 for no effect and ±100 for the full control effect; nearly all actives have a fitted effect of over 50% in size
Summary of the method: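 Parental HEK293 cells were seeded at 2,000 cells/well, rested at least 5 h at 37 C, then exposed to compounds in DMSO for 18 h at 37 C. Viability was read as ATP-dependent luciferase luminescence after 30 min at room temperature.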

[11] = qHTS assay for cell viability of the p53RE-bla HCT-116 cell line (AID 743292); also: % is scaled to controls: 0 for no effect and ±100 for the full control effect; nearly all actives have a fitted effect of over 55% in size
Summary of the method: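 HCT-116 p53RE-bla cells seeded 4,000/well; 5 h at 37 C; compound (DMSO) added; 16 h at 37 C; CellTiter-Glo added, 30 min RT; luminescence read.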

[12] = target: Nuclear receptor subfamily 1 group I member 2 (Rattus norvegicus) (UniProt Q9R1A7); assay: qHTS assay for small molecule activators of the rat pregnane X receptor (rPXR) signaling pathway (AID 651751; call rule not given here; also: 0% is about no effect); conditions: rPXR reporter cells, luciferase (One-Glo), 24 h
[13] = qHTS assay for small molecule activators of the human pregnane X receptor (PXR) signaling pathway (AID 720659; call rule not given here; also: 0% is about no effect)

Chain of Nuclear receptor subfamily 1 group I member 2 (Rattus norvegicus) (Q9R1A7 whole entry, looked up): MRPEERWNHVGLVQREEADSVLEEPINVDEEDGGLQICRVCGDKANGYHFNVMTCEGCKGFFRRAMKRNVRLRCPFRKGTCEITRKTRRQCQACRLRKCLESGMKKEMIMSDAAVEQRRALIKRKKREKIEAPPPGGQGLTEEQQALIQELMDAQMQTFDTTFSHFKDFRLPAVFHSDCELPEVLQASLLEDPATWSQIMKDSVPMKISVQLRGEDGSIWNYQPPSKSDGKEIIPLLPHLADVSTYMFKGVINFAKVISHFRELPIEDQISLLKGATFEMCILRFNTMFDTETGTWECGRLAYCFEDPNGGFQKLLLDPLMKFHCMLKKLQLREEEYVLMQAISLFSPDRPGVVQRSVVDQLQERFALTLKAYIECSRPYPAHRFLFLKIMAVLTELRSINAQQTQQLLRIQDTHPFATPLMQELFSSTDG
Chain of Peroxisome proliferator-activated receptor alpha (Homo sapiens) (Q07869 whole entry, looked up): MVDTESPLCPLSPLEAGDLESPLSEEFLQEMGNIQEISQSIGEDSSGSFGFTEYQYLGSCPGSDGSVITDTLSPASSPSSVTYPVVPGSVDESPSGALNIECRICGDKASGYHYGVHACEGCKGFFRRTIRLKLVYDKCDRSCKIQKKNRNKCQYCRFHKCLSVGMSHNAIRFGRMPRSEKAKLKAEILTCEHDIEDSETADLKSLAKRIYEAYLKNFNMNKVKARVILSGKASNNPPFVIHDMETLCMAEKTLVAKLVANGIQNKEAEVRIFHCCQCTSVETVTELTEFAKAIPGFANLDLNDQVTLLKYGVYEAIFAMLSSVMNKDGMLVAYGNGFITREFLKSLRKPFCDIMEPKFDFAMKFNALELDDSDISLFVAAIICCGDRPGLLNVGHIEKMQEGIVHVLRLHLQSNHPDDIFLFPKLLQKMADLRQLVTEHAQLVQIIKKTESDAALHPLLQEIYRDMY
Chain of Tumor necrosis factor (Homo sapiens) (P01375 whole entry, looked up): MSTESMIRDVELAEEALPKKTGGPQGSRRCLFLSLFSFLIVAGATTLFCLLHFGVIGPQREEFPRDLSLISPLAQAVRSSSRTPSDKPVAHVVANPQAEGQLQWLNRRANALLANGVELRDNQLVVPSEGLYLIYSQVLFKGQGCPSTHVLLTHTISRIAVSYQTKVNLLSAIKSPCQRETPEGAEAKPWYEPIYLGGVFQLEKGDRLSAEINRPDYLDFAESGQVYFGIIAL
Chain of Nuclear receptor ROR-gamma (Homo sapiens) (P51449 whole entry, looked up): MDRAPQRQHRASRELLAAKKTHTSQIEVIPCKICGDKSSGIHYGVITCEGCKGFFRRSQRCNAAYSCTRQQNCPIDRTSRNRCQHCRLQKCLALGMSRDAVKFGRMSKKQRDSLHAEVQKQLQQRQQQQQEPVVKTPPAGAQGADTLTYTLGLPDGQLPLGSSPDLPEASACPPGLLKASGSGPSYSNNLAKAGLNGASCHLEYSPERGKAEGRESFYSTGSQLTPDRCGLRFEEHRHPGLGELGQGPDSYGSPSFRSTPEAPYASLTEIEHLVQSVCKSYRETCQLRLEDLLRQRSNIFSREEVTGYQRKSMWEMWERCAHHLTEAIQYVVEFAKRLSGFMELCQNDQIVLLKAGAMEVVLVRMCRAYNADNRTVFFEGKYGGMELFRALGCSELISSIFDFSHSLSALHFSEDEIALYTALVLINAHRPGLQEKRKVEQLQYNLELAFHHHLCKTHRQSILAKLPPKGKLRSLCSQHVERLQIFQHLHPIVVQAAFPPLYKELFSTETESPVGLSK

Cc1ccccc1C(N)=O
inactive: Potency [1] | Potency [2] | Potency [3] | activation [4] -0.0237% | max response [5] -0.838% | Potency [6] | outcome [7] | Potency [8] | max response [9] -2.23% | max response [10] 10.1% | Potency [11] | max response [12] -3.36% | outcome [13]

Cc1ccc(Cl)cc1N
inactive: Potency [1] | Potency [2] | Potency [3] | activation [4] -0.729% | max response [5] -6.36% | Potency [6] | outcome [7] | Potency [8] | max response [9] 6.01% | max response [10] 3.66% | Potency [11] | max response [12] 0.767% | outcome [13]

CC(=O)Nc1ccc(C)cc1
inactive: Potency [1] | Potency [2] | Potency [3] | activation [4] -0.295% | max response [5] -1.18% | Potency [6] | outcome [7] | Potency [8] | max response [9] 2.3% | max response [10] -2.69% | Potency [11] | max response [12] -0.0412% | outcome [13]

CC(=O)c1ccccn1
inactive: Potency [1] | Potency [2] | Potency [3] | activation [4] -0.723% | max response [5] 0.325% | Potency [6] | outcome [7] | Potency [8] | max response [9] 5.72% | max response [10] -9.54% | Potency [11] | max response [12] 2.33% | outcome [13]

Cc1cccc(Br)c1
inactive: Potency [1] | Potency [2] | Potency [3] | activation [4] 0.194% | max response [5] -5.52% | Potency [6] | outcome [7] | Potency [8] | max response [9] 6.53% | max response [10] 1.57% | Potency [11] | max response [12] -3.61% | outcome [13]

C/C=C1\CC2C=CC1C2 (stereo not drawn)
inactive: Potency [1] | Potency [2] | Potency [3] | activation [4] -0.171% | max response [5] -5.32% | Potency [6] | outcome [7] | Potency [8] | max response [9] -2.33% | max response [10] 9.62% | Potency [11] | max response [12] 0.0305% | outcome [13]

Cc1c(C(=O)O)cccc1[N+](=O)[O-]
inactive: Potency [1] | Potency [2] | Potency [3] | activation [4] 1.63% | max response [5] -0.685% | Potency [6] | outcome [7] | Potency [8] | max response [9] 17.9% | max response [10] 6.06% | Potency [11] | max response [12] 0.0854% | outcome [13]

O=C(Cl)c1ccccc1[N+](=O)[O-]
inactive: Potency [1] | Potency [2] | Potency [3] | activation [4] 0.05% | max response [5] 3.57% | Potency [6] | outcome [7] | Potency [8] | max response [9] 18.8% | max response [10] -5.53% | Potency [11] | max response [12] 1.88% | outcome [13]

Cc1ccc(C)o1
inactive: Potency [1] | Potency [2] | Potency [3] | activation [4] -0.971% | max response [5] -7.85% | Potency [6] | outcome [7] | Potency [8] | max response [9] -12.8% | max response [10] -6.28% | Potency [11] | max response [12] -1.6% | outcome [13]

CCCCCCCCCCCCOCC1CO1 (stereo not drawn)
inactive: Potency [1] | Potency [2] | Potency [3] | activation [4] 0.152% | max response [5] -0.128% | Potency [6] | outcome [7] | Potency [8] | max response [9] 2.47% | max response [10] -5.24% | Potency [11] | max response [12] 1.3% | outcome [13]

Cc1ccc(C)c([N+](=O)[O-])c1
inactive: Potency [1] | Potency [2] | Potency [3] | activation [4] 0.781% | max response [5] -2.55% | Potency [6] | outcome [7] | Potency [8] | max response [9] -4.07% | max response [10] 4.94% | Potency [11] | max response [12] -1.78% | outcome [13]

CCC(O)C(C)(C)C (stereo not drawn)
inactive: Potency [1] | Potency [2] | Potency [3] | activation [4] 0.48% | max response [5] -0.805% | Potency [6] | outcome [7] | Potency [8] | max response [9] -4.91% | max response [10] -6.59% | Potency [11] | max response [12] 7.53% | outcome [13]

CC1CCCO1 (stereo not drawn)
inactive: Potency [1] | Potency [2] | Potency [3] | activation [4] 2.22% | max response [5] 0.088% | Potency [6] | outcome [7] | Potency [8] | max response [9] -3.62% | max response [10] -15.7% | Potency [11] | max response [12] -1.92% | outcome [13]

C=CCCCCCC
inactive: Potency [1] | Potency [2] | Potency [3] | activation [4] 0.992% | max response [5] -3.21% | Potency [6] | outcome [7] | Potency [8] | max response [9] -7.1% | max response [10] 3.39% | Potency [11] | max response [12] 3.09% | outcome [13]

CCC1CO1 (stereo not drawn)
inactive: Potency [1] | Potency [2] | Potency [3] | activation [4] 0.0109% | max response [5] -1.3% | Potency [6] | outcome [7] | Potency [8] | max response [9] 1.19% | max response [10] 4.98% | Potency [11] | max response [12] 4.08% | outcome [13]

O=C(O)CNC(=O)c1ccc(CO)o1
inactive: Potency [1] | Potency [2] | Potency [3] | activation [4] -1.34% | max response [5] -5.12% | Potency [6] | outcome [7] | Potency [8] | max response [9] -15.7% | max response [10] -5.2% | Potency [11] | max response [12] -7.08% | outcome [13]

From PubChem BioAssay (NCATS)
